The source of these data is PubChem BioAssay AID1508600 (Functional Genomics Laboratory (NCATS/FGL), 2020).

The whole screen tested about 53,000 sequences, of which about 3,700 (7%) were called active.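 The calls were made as follows: active = gene knockdowns whose robust z-score for IL-1 alpha signal is at least 2 or at most -2, so actives lie on both sides; inactive = the rest.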 The sample as a whole holds a higher share of actives than the screen did.

The test in a line: Components of the Cytosolic LPS Sensing Pathway: Gene Identification via Genome-wide siRNA Screen.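 Also: robust z of the log signal after scaling to non-targeting control siRNA wells of the plate.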 The settings on record: RAW264.7 macrophages, IL-1a HTRF, actives lie on both sides, screened at 100 nM (by protocol), cells primed 5 h with Pam3CSK4 first. The method in brief: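 Read-out: IL-1a HTRF on supernatant, divided by plate negative-control median ×100, log-transformed and converted to robust z-score. Cells were RAW264.7 given 100 nM siRNA, Pam3CSK4-primed 5 hours, then LipidA-transfected 24 hour.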
For the sequence GGUUUCUGCCCAGAGUCUATT against 2010106E10Rik, the z-score is -2.78 (active).

For the sequence GAUAAAAUCGGACUGAUAATT against Olfr1079, the z-score was 0.837 (inactive).

Consider GCAUCGUCCUCCAAAGAUUTT against Sf3b1, for which the z-score is -3.01 (active).

On to GCUUCUAGGGACCUAUUAATT against Dhx30, for which the z-score is -0.0854 (inactive).

Regarding GGUCGACAUUGAAGCUAUUTT against Ralyl, the z-score was -0.517 (inactive).

Take “GUGAUGUCACUAAUGCCAATT against Cd99”: the z-score is 0.628 (inactive).

GGAGAAAGCCUUCCAAUUUTT against Kel: the z-score is -0.273 (inactive).

As to GCGUGUUGUGAUGUCACCUTT against Cisd1, the z-score was -0.0193 (inactive).

Consider GGUGUGUGGCCAGAAAGUUTT against Sfi1, for which the z-score was -2.83 (active).

Regarding GGACUUCACUUUUCUAUGATT against Tmem64, the z-score is 1.47 (inactive).

For GGACUGUGGCACAGAGAAATT against Hgfac, the z-score was -0.116 (inactive).

Turning to GGAUUCUGAAAUCAGUGCUTT against Capn8, the z-score was 1.52 (inactive).

For the sequence CCCAAUUCCUUAACUAUUATT against Cd209a, the z-score is 1.02 (inactive).

Regarding CCCUGAACCCUAACAUCACTT against Tcirg1, the z-score is 0.593 (inactive).

In the case of GGGAAUUUACUGCAGGAUATT against Itln1, the z-score was 2.72 (active).

Take GGAUUUUGAAGACAUCUGUTT against Tubgcp4: the z-score is 0.396 (inactive).

For GGCAGUCUACUUUACACGGTT against Prdm1, the z-score was 0.294 (inactive).

On to ACUUCACCAUGGUACCCGGTT against Tspo, for which the z-score is 1.06 (inactive).

As to GCAUCACUGGAAAUCUUACTT against Olfr807, the z-score was -2.31 (active).

Turning to GGCCGAUGCCAAAUUGGUATT against Olfm1, the z-score was 0.0323 (inactive).

Consider GGGUUGUCGUUCAGUUUACTT against Art2a, for which the z-score is 2.8 (active).

On to “GGCCAUUGAGCUCAACCCUTT against Sgta”, for which the z-score is -1.88 (inactive).

As for GCACAAGAGGUAUCCUUGCTT against Gm5111, the z-score was 0.000682 (inactive).

With CGUUGAACUAGCAGUGGACTT against Arel1, the z-score is 0.304 (inactive).

Regarding GGCUUGACUGAAUAAUAAUTT against Gpr157, the z-score is -0.424 (inactive).

On to GCAUUCAGGACCUGUGGCUTT against Olfr890, for which the z-score is -2.33 (active).

For the sequence GGAAGUGGUCCACCUGAUCTT against Mms19, the z-score is -0.324 (inactive).

Take GGAGGUCAUCAACGUGCUATT against Nucb1: the z-score is -0.339 (inactive).

Take GGUGCUAAAGGACAUAGGUTT against Tmem177: the z-score is 3.27 (active).

As to GCCCUUACAUUUUAUACUATT against Zfp93, the z-score is 1.1 (inactive).

For GCCAGUGCAUGAAAGAUAUTT against Kansl1l, the z-score is -0.772 (inactive).

As to CGAAUGUCCUGGAAGCAAATT against Olfr142, the z-score is -0.0904 (inactive).

In the case of GCUAACUGCCUUGGGAAGATT against Lyl1, the z-score is 2.57 (active).

“CGAGAAGAUAUUUAAAGAGTT against Myo10”: the z-score is -0.045 (inactive).

As for GCAUCUCACUUUUGACCUATT against Retreg2, the z-score is 0.928 (inactive).

Regarding GGCAUUGAAUUACUUACAUTT against Slk, the z-score is 2.46 (active).

GGCCUUUUGGCUUUGAUCUTT against Hoxb1: the z-score is -1.86 (inactive).

On to GGAAAUGCGCCAUGAGUUGTT against Soga3, for which the z-score is -0.124 (inactive).

Regarding GGCUAACCGUAUCAGUCAUTT against Podnl1, the z-score was -1.23 (inactive).

On to GGGAGCCAAUGAAAUCAAGTT against Hmbox1, for which the z-score is 3.31 (active).

In the case of GGCUUUGACAAUCUUUAAGTT against Ergic1, the z-score is -0.687 (inactive).

As for GGCACCUAUGAGGUUCUAUTT against Sec16b, the z-score was -0.615 (inactive).

GGAGACCUCAGCUGAUAUUTT against Tmem109: the z-score was 0.51 (inactive).

Turning to CCAGGUGAAAACCAGGAUATT against Olfr205, the z-score was 0.925 (inactive).

With GGUCAACAUUUGCUGUAAGTT against Inhba, the z-score is -0.599 (inactive).

For the sequence GGCCAUUAACAGCAGUCUGTT against Kifc5b, the z-score is -1.71 (inactive).

Turning to GGAAGCAAUGAUCAAUUAUTT against Ppp2r3c, the z-score is 0.752 (inactive).

GCUCAAACGAAAUGAUUCATT against Gys2: the z-score is 2.01 (active).

“GGAAUAUCACUUCCAUACATT against Ntrk3”: the z-score is 0.587 (inactive).

Take GGUGUCUCUGAAGAUUGAATT against Cdc6: the z-score is 0.345 (inactive).

Consider GCAUUAUCUGUGAAAAUCCTT against En2, for which the z-score was 0.262 (inactive).

As for GGAAGUCUGCCUGUUCUUGTT against Galnt10, the z-score is 0.744 (inactive).

For GGAUGACUGUAAGUUACGGTT against Mast2, the z-score was -0.229 (inactive).

In the case of CCAGGAGUCGAGUGAUGGUTT against Rtl1, the z-score is 0.886 (inactive).

In the case of GUUGUGCAAUCAACAAGGUTT against Fam98c, the z-score was 2.05 (active).

Consider GCCGAGAUGGUCAUAAGCUTT against Rbbp5, for which the z-score is 1.99 (inactive).

On to GCCAAAUUGUCCCGGGCAUTT against Usp39, for which the z-score was 0.457 (inactive).

In the case of GCACAUAUCACGCUACCUGTT against Lrrc75b, the z-score was -0.0605 (inactive).

Turning to GGAGGAAAAUGAUGGAGAGTT against Lysmd1, the z-score was 2.28 (active).

On to CGUCUACCCGGAAUUUCAGTT against Sdha, for which the z-score was -1.42 (inactive).

For the sequence GCUUCUGAUUAACCUCCAGTT against Olfr1390, the z-score was -1.49 (inactive).

Turning to GCCUUUGUGGACCAUCCAATT against Thy1, the z-score is -0.954 (inactive).

Turning to GGAAGGGCAAGUUAUGAAATT against Fgf14, the z-score is 0.0843 (inactive).

With CGAAGGUACUAUGUAUUUUTT against Tbce, the z-score is -0.12 (inactive).

Consider CCCUGGCCAAACAUAGUGGTT against Efcab12, for which the z-score was 0.278 (inactive).

GCUGCUCAGUUUCUUCCAATT against H4c9: the z-score is 2.08 (active).

For CCUUGUGUAUGAAAUACUUTT against Taf1b, the z-score is -0.282 (inactive).

As to GCUUUGUUUGAAAAUGCGATT against Nrde2, the z-score was -0.66 (inactive).

Turning to GGCUGUAAUGACGAAUACATT against Naa25, the z-score was 0.764 (inactive).

As to GGACCUAUGCAGCACUAAATT against Ppp1r11, the z-score is 1.73 (inactive).

As to GGCCUUGCUUUCAUAAAGUTT against Mrpl49, the z-score is 0.348 (inactive).

Consider CCAUGUGCGACCUGAUAAUTT against Cmtm7, for which the z-score is 0.155 (inactive).

As for GGAGUUUUGUGAACUAUGATT against Slc36a3, the z-score is -2.73 (active).

Consider GGAGCUUCUCAUGACCUUUTT against Mettl21e, for which the z-score is 0.307 (inactive).

In the case of GGACUUGAAAGACGAGAUATT against Cyp19a1, the z-score is 0.31 (inactive).

For GGGAAAAUGCGAUUCAUGATT against P2ry14, the z-score is -0.774 (inactive).

For the sequence GGAUAUGUGUUCAUCCUGUTT against Lrrc18, the z-score was 0.0347 (inactive).

With GCGGCAUCUACUUAAUAUGTT against Acer2, the z-score is 2.12 (active).

With GUCUUUGGAAAUCUACUCATT against Olfr1189, the z-score was -1.21 (inactive).

With GGGUAUGAGCAUAAAAUAATT against Il16, the z-score is -1.2 (inactive).

Consider GGACGAUUCUUUUAUUUGATT against Fam78b, for which the z-score is -1.22 (inactive).

Turning to GGAAAAAGAGGAUGAGUGCTT against Gm4861, the z-score was 2.01 (active).

For the sequence CCGCCAUAGGCUCCUUCAATT against Acat3, the z-score was 0.915 (inactive).

With GGAGUUCACCAGCUACCAATT against Myoz3, the z-score was -0.537 (inactive).

As to GGAAAUCAGCUGUGAAAAATT against Fbxl20, the z-score was -0.628 (inactive).

For the sequence GGCUCUCUGAGGAUUCGAATT against 4930544M13Rik, the z-score was -0.209 (inactive).

In the case of GGCUGAAGAACUCCUACAATT against Dennd1c, the z-score is 2.17 (active).

In the case of GGAGAGAGACACAAGCUUGTT against Map7d1, the z-score is 1.07 (inactive).

Take GACAGUGCACGAUCUGAUUTT against Pfn3: the z-score was 0.274 (inactive).

Consider CCUGUGAAAUACCAGCGUGTT against Rsl24d1, for which the z-score is 2.05 (active).

As for CCGCCUGGAUAAUUAUGAUTT against Cltc, the z-score is 0.309 (inactive).

Consider CCAUUCCAAAGGUAUUAGCTT against Olfr619, for which the z-score was -0.244 (inactive).

Take GGAAACAACAACAAAUACATT against C1ql3: the z-score was 1.52 (inactive).

As to UGCUGGUAGACCUAGUAGCTT against Olfr1137, the z-score is -2.1 (active).

In the case of GGAGGUCACCUUCUCAAACTT against Mrgprf, the z-score is 0.374 (inactive).

GCCCUGUAUUUUGAAUUACTT against Bmpr1b: the z-score was 0.0161 (inactive).

For “CCUAUGAGGAGGUACUAAATT against Itih1”, the z-score was -0.0512 (inactive).

As for GGUUUAGCUGCUGACUUAATT against Strn3, the z-score was 1.03 (inactive).

With GGCAGCAGCACUGAUUACUTT against Gjc2, the z-score is -2.17 (active).

On to CGACCAAAAUCAAAACAGCTT against Defb12, for which the z-score is -0.093 (inactive).

Turning to “CCUGACAGUACCAAAAAAUTT against Pax4”, the z-score is -0.599 (inactive).

Turning to GGGACAUUUCCAUCCUUUUTT against Prdx6b, the z-score was -1.28 (inactive).

Consider CCAUUAAUUACGUGUUUGUTT against Dixdc1, for which the z-score is -0.104 (inactive).

GGUUGUGAACAGUCCACCCTT against Ski: the z-score is 0.461 (inactive).

Turning to CCACAUGCCAAAAUAAUACTT against Oxr1, the z-score was -0.771 (inactive).

Consider GGUAAAUUACUCUGAUCAATT against Gpr61, for which the z-score was -0.593 (inactive).

Consider GGAAGUGGCUUUUUAUCAGTT against Arhgap6, for which the z-score was 2.05 (active).

With GCGCAUCUAUGAAAAAACATT against Cerk, the z-score is -0.471 (inactive).
